From PubChem BioAssay
Active and inactive are the calls of the source. Unless noted, the rule behind the calls is not given here.

Tests used:
[1] = tested on: Wnt5a (protein binding on small-molecule microarray); assay: small molecules binding Wnt5a protein – biophysical, small-molecule microarray, 635/667 nm fluorescence, primary screen (AID 1142); settings: 635 nm fluorescence, higher = more signal;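 note: fluorescence read at 667 nm with signal to noise per printed feature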
[2] = ATP-based viability of Huh7 replicon cells – cell-based, CellTiter-Glo luminescence, basal, 48 h, cytotoxicity control for HCV replication inhibitor project, primary screen (AID 1143); settings: higher = more signal, called active from +8 up or from −8 down;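 note: Huh7 hepatoma cells carrying a hepatitis C replication reporter with no stimulus; test concentration not given here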
[3] = Pseudomonas biofilm growth suppression – PAO1 strain, BacTiter-Glo luminescence, LB-PBS, primary screen (AID 1144); settings: P. aeruginosa PAO1 biofilm, 12 h, higher = more signal
[4] = basal CRE-LacZ reporter activity in PC12 – cell-based, unstimulated, primary screen (AID 1145); settings: no forskolin, luminescence, 4.5 h, higher = more signal, called active from +8 up or from −8 down
[5] = forskolin-driven CRE-LacZ activity in PC12 – cell-based, CRE-LacZ reporter, forskolin-stimulated, primary screen (AID 1146); settings: luminescence, 4.5 h, higher = more signal, called active from +8 up or from −8 down;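 note: PC12 cells with 6xCRE LacZ reporter stimulated by forskolin 10 µM; beta-galactosidase reporter signal reflecting CREB driven transcription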
[6] = target: Streptavidin (Streptomyces avidinii) (UniProt P22629); assay: compounds binding control protein streptavidin – biophysical, small-molecule microarray, 635/667 nm fluorescence, artefact control for SMM compound annotation, primary screen (AID 1147); settings: higher = more signal;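 note: signal reflects streptavidin binding to arrayed compounds as a control protein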
[7] = probe aInhba binding on compound microarray – biochemical, small-molecule microarray, 635/667 nm fluorescence, primary screen (AID 1148); settings: higher = more signal;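 note: score merges 667nm spot fluorescence with signal-to-noise for antibody binding to printed compounds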
[8] = target: Torsin-1A (Homo sapiens) (UniProt O14656); assay: TOR1A wild-type binding on microarray – cell lysate, small-molecule microarray, lysate, 635/667 nm, primary screen (AID 1149); settings: COS7 hTOR1A-WT lysate, 635 nm fluorescence, higher = more signal
[9] = target: Torsin-1A (Homo sapiens) (UniProt O14656); assay: torsin A mutant lysate binding on microarrays – cell lysate, small-molecule microarray, COS7 lysate, 635/667 nm fluorescence, primary screen (AID 1150); settings: COS7 hTOR1A mutant lysate, 635 nm fluorescence, higher = more signal;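 note: score pools 667 nm emission and signal to noise measuring lysate protein binding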
[10] = tested on: Sonic hedgehog protein (Shh); assay: Sonic hedgehog microarray binding compounds – biochemical, small-molecule microarray, 635/667 nm fluorescence, primary screen (AID 1151); settings: 635 nm fluorescence, higher = more signal;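 note: Shh protein binding to compounds spotted on small-molecule microarray slides; score combines spot fluorescence intensity with signal-to-noise across triplicate slides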

Torsin-1A (Homo sapiens), sequence (O14656 whole entry, looked up): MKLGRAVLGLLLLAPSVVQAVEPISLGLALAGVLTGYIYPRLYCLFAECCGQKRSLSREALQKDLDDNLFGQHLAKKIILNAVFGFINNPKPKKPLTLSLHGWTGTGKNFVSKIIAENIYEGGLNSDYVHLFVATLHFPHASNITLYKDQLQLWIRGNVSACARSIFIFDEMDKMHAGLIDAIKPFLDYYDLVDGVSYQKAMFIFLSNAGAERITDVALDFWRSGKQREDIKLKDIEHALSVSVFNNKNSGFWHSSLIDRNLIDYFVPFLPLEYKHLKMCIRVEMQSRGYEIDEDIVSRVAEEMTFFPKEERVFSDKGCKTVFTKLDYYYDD
Streptavidin (Streptomyces avidinii), sequence (P22629 whole entry, looked up): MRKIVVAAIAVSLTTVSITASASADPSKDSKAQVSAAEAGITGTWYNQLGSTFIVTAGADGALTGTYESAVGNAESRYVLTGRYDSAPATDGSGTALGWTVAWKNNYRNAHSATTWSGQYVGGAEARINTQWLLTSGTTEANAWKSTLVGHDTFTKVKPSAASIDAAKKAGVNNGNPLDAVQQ

Row | SMILES | composite z-score [1] | z-score [2] | z-score [3] | z-score [4] | z-score [5] | composite z-score [6] | composite z-score [7] | composite z-score [8] | composite z-score [9] | composite z-score [10]
1 | CCOC(=O)C[C@H]1[C@H](OC(=O)Cc2ccc3c(c2)OCO3)[C@@H](NC(=O)c2ccccc2)c2cc(OCCCO)ccc2N1C(=O)Cc1ccc(OC)cc1 | -0.0328 | -1.82 (inactive) | -1.04 (inactive) | 2.31 (inactive) | -0.789 (inactive) | 0.662 | -0.045 | 0.693 | 0.749 | -0.256
2 | CN1C(=O)[C@]2(CCS(=O)(=O)c3ccccc3)N=C(c3ccc(OCCCO)cc3)O[C@@H]2c2ccccc21 | 0.088 | -3.67 (inactive) | 1.24 (inactive) | 1.34 (inactive) | -0.547 (inactive) | 0.294 | 0.174 | 0.0148 | 1.16 | 1.54
3 | COc1ccc(C#Cc2ccc3c(c2)[C@]2(C(=O)N3)[C@H](c3ccc(OCCO)cc3)N3[C@H](c4ccccc4)[C@H](c4ccccc4)OC(=O)[C@H]3[C@@H]2C(=O)O)cc1 | 0.57 | -5.01 (inactive) | -2.48 (inactive) | -0.0515 (inactive) | 3.52 (inactive) | -0.105 | 0.927 | 0.546 | 1.2 | 1.89
4 | CN(C)CCCC[C@@H]1NC(=O)[C@H]2C[C@@H](C(=O)O)[C@@H](c3cccc(OCCO)c3)N2C1=O | 0.205 | -0.0686 (inactive) | -0.43 (inactive) | 0.0124 (inactive) | 0.0684 (inactive) | -0.414 | 0.216 | 0.717 | 1.1 | 1.84
5 | COCCCN1C(=O)[C@@]2(Cc3ccccc31)c1ccccc1C(=O)N(Cc1ccccc1OC)[C@H]2c1ccc(CO)cc1 | -0.0515 | 0.532 (inactive) | 0.53 (inactive) | 0.0279 (inactive) | 1.2 (inactive) | -0.111 | -0.108 | -0.596 | -0.274 | 0.0923
6 | CC(=O)c1ccc(C(O)C2C=CC3C(=O)NC(=O)C3N2Nc2ccc(Cl)cc2Cl)cc1 (stereo not given) | 0 | 0.102 (inactive) | -0.806 (inactive) | 0.626 (inactive) | 0.412 (inactive) | 0.147 | 0.0565 | 0.027 | 0.0127 | -0.257
7 | CCN(CC)c1ccc(N2CC=CC34O[C@@H]5C=CCOC(=O)[C@@H]5[C@H]3C(=O)N(CCCO)[C@@H]4C2=O)cc1 (stereo not given in full) | -0.121 | -2.34 (inactive) | -0.527 (inactive) | -0.228 (inactive) | -0.905 (inactive) | -1.39 | -0.128 | 0.0507 | 2.46 | -0.0981
8 | CCOC(=O)C[C@H]1[C@H](OC(=O)c2cc3ccccc3oc2=O)[C@@H](NC(=O)C2CCCCC2)c2cc(OCCCO)ccc2N1C(=O)Cc1ccc(OC)cc1 | 0.418 | -0.588 (inactive) | -0.273 (inactive) | 0.849 (inactive) | -0.0784 (inactive) | 0.214 | 0.243 | 0.144 | 0.384 | 1.15
9 | CCCCC(=C=CC[C@H](O)c1ccc(OCCO)cc1)C[C@H](O)c1ccccn1 | 0.259 | -0.671 (inactive) | 0.229 (inactive) | 5.13 (inactive) | -0.533 (inactive) | -0.319 | 0.0398 | 0.215 | 1.58 | 1.17
10 | C=CCC(OC(C)=O)[C@@H]1[C@@H](N(Cc2cc3ccccc3o2)C(=O)c2cccc3ccccc23)c2cc(OCCCO)ccc2N1C(=O)c1ccc2ccccc2c1 (stereo not given in full) | 0.316 | -0.928 (inactive) | 0.26 (inactive) | 3.85 (inactive) | 0.0746 (inactive) | 0.0823 | -0.0791 | 0.523 | 0.132 | 0.198
11 | COCC(=C=CC[C@@H](O)c1cccc(OCCO)c1)C[C@@H](O)COCc1ccccc1 | 0.515 | -0.825 (inactive) | 0.125 (inactive) | 5.99 (inactive) | -0.352 (inactive) | 0.709 | 0.825 | 1.58 | 2.28 | 0.436
12 | [N-]=[N+]=NCc1ccccc1[C@H]1OC(c2ccc(OCCCO)cc2)=N[C@@]1(Cc1ccccc1)C(=O)N1CCOCC1 | 0.896 | -3.73 (inactive) | -0.78 (inactive) | 2.02 (inactive) | -0.227 (inactive) | 1.08 | 0.355 | 1.47 | 1.17 | -0.346
13 | COCCCNC(=O)[C@@H]1c2ccccc2C(=O)N(C2CCCCC2)[C@H]1c1ccc(CO)cc1 | -0.384 | -4.86 (inactive) | -0.303 (inactive) | -0.385 (inactive) | 0.656 (inactive) | -0.59 | -0.0963 | 0.691 | -1.51 | -0.759
14 | C#CCN([C@H](/C=C/C1CC1)[C@@H](O)Cc1ccccc1)[C@@H](Cc1ccccc1)C(=O)OC | -0.48 | -2.91 (inactive) | -0.669 (inactive) | 3.21 (inactive) | -0.765 (inactive) | 0.483 | 0.0013 | 0.0515 | -0.409 | 1.08
15 | CCOC(=O)C[C@H]1[C@H](OC(=O)c2ccc(-c3ccccc3)cc2)[C@@H](NC(=O)CC(C)C)c2cc(OCCCO)ccc2N1C(=O)Cc1ccc(OC)cc1 | 0.0564 | -0.155 (inactive) | 0.606 (inactive) | 0.0035 (inactive) | -0.163 (inactive) | 0.438 | -0.0223 | -0.111 | 0.508 | -0.307
16 | COC(=O)[C@@H]1N=C(c2ccc(OCCCO)cc2)O[C@@H]1c1ccccc1CN=[N+]=[N-] | -0.257 | -1.04 (inactive) | -0.245 (inactive) | -0.268 (inactive) | 0.0126 (inactive) | 0.551 | 0.177 | -1.73 | -0.938 | 0.0121
17 | C=CC[C@]1(C(=O)OC)N=C(c2ccc(OCCCO)cc2)O[C@H]1c1ccccc1N=[N+]=[N-] | 1.2 | -3.62 (inactive) | -1.04 (inactive) | 0.171 (inactive) | -2.05 (inactive) | 0.126 | 0.707 | 0.662 | 1 | 1.68
18 | CCCC[C@@H]1C[C@H]1[C@@H](NC(=O)c1ccc(C(F)(F)F)cc1)c1ccc(C(=O)OC)cc1 | 1.16 | -2.9 (inactive) | 0.164 (inactive) | 0.583 (inactive) | -0.269 (inactive) | 1.59 | -0.0092 | 3.21 | 3.93 | 1.91
19 | COc1cc2c(cc1O)C(C1CC1)N(Cc1ccc([N+](=O)[O-])o1)CC2 (stereo not given) | 0.128 | -0.148 (inactive) | 0.741 (inactive) | 0.0924 (inactive) | 0.786 (inactive) | 1.63 | 0.161 | 0.322 | 0.521 | -0.575
20 | CC1CC/C=C\[C@H]2OC34C=CCN(CCN5CCOCC5)C(=O)[C@H]3N(CCCCCCO)C(=O)[C@@H]4C2C(=O)O1 (stereo not given in full) | -0.603 | 0.524 (inactive) | 0.0591 (inactive) | 0.605 (inactive) | 0.241 (inactive) | -0.66 | -0.104 | -1.52 | -0.948 | 0.527
21 | [N-]=[N+]=Nc1ccccc1[C@@H]1OC(c2ccc(OCCCO)cc2)=N[C@]1(Cc1ccccc1)C(N)=O | -0.0757 | -2 (inactive) | -0.0461 (inactive) | 0.195 (inactive) | -1.49 (inactive) | 0.533 | 0.451 | 0.245 | 0.305 | -0.0762
22 | CN(C)CCCCNC(=O)[C@H]1C[C@H]2C(=O)N[C@@H](Cc3ccccc3)C(=O)N2[C@H]1c1cccc(OCCO)c1 | -0.113 | -0.307 (inactive) | -0.584 (inactive) | -1.07 (inactive) | -1.16 (inactive) | -0.203 | -0.128 | -0.163 | 0.59 | 0.878
23 | COCC1=C([C@H](O)CCc2ccccc2)[C@H](CO)n2c(=O)n(-c3ccccc3)c(=O)n2C1 | -0.419 | -1.24 (inactive) | -0.84 (inactive) | 0.129 (inactive) | -0.2 (inactive) | -0.101 | -0.154 | -0.115 | -0.414 | 0.199
24 | COCCOC(=O)N1C(=O)[C@@]2(c3cc(C#CCNC(N)=O)ccc31)[C@H](C(=O)NC[C@H](O)c1ccccc1)[C@H]1C(=O)O[C@H](c3ccccc3)[C@H](c3ccccc3)N1[C@@H]2c1ccc(OCCO)cc1 | 0.0906 | -0.8 (inactive) | -0.297 (inactive) | -0.606 (inactive) | -0.965 (inactive) | 0.516 | -0.192 | 0.131 | 0.219 | 0.783
25 | CC(C)c1ccc(NN2C(C(O)C(C)C)C=CC3C(=O)N(c4ccccc4)C(=O)C32)cc1 (stereo not given) | 0.705 | -0.135 (inactive) | -0.202 (inactive) | 0.0569 (inactive) | -0.241 (inactive) | 1.44 | 0.722 | -0.317 | 0.431 | -0.316
26 | CC(C)CNC(=O)[C@@]1(C)c2ccccc2C(=O)N(Cc2cc(F)cc(C(F)(F)F)c2)[C@H]1c1ccc(CO)cc1 | 0.03 | 0.169 (inactive) | -0.428 (inactive) | -0.321 (inactive) | 0.13 (inactive) | -0.26 | -0.0719 | 0.194 | 0.127 | 1.23
27 | CCOC(=O)C[C@H]1[C@H](OC(=O)c2ccc(-c3ccccc3)cc2)[C@@H](NC(=O)c2ccc3ccccc3c2)c2cc(OCCCO)ccc2N1C(=O)c1ccccc1 | 0.247 | -0.433 (inactive) | 0.0625 (inactive) | 0.544 (inactive) | 1.09 (inactive) | 0.114 | 0.0497 | 0.742 | 0.988 | 0.27
28 | Cc1ccccc1C(O)C1C=CC2C(=O)N(c3ccccc3)C(=O)C2N1Nc1ccccc1F (stereo not given) | 0.0624 | 0.198 (inactive) | -0.626 (inactive) | -1.09 (inactive) | -0.283 (inactive) | 1.14 | 0.0569 | 0.575 | 1.25 | -0.255
29 | COC(=O)[C@@]1(Cc2ccc(OC)cc2)[C@H]2c3cc(C(=O)N4CCCC4)n(CCc4ccc(OC)c(Br)c4)c3C[C@H]2CN1C(=O)c1ccccc1 | -0.0726 | -0.0564 (inactive) | 0.24 (inactive) | 0.387 (inactive) | 0.132 (inactive) | 0.0687 | 0.195 | 0.373 | 0.57 | -0.908
